Shown are actives, neighbours in structure and some others; about 3.4% of the full set was active somewhere.
SIRT5 inh: SIRT5 desuccinylase inhibitors, primary screen, biochemical, fluorescence imaging, single point, set 5. Purified SirT5, succinyl-peptide AMC, trypsin-coupled fluorescence. inhibition, % at 15 µM. hit rate 1.1% among 330,000; in the data active = inhibition above about 15%
Target sequence (Q9NXA8 whole entry, looked up): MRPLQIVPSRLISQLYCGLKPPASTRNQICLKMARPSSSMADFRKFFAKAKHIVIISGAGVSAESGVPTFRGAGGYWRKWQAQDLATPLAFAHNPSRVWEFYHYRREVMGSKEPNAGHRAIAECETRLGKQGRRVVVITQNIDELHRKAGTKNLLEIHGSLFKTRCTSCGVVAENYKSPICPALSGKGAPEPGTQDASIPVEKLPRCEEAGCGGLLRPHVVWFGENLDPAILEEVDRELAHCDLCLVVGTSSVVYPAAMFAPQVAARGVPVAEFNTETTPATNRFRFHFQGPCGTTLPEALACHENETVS
LGR2 antag: inhibitors of bursicon-induced LGR2 CRE-luciferase signal, primary screen, cell-based, HEK293, CRE-luciferase reporter, bursicon stimulation | inhibition, % at 9.99 µM | bursicon-stimulated, 4 h | hit rate 0.35% among 380,000 | AID 720647, 2013;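 active = drop in luminescence signal, shown as inhibition above about 50% in the replicate tests, limit read from the data, passing the limit was not always enough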;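 note: agonist challenge used bursicon conditioned medium at about half maximal strength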
Ecoli rRNA inh: reduced GFP signal of wild-type E. coli, primary screen, bacterial rRNA inhibitor project, GFP/RFP fluorescence, OD600, single point; E. coli WT GFP vs humanized-ribosome RFP mutants, 24 h; hits give low values; DMSO median 0, no signal -100; hit rate 1.6% among 350,000; GFP signal change (wild-type ribosome), % (concentration not given with the values);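 active = significant combined selectivity score with lowered wild-type GFP, culture density cut under 30%, mutant RFP and density less affected; inactive = any of these conditions unmet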
PAX8 inh HTS: inhibitors of PAX8-driven TPO luciferase reporter, primary screen, RMG-I cells, single concentration; AID 652154, 2013; SteadyGlo, 24 h; hit rate 1.2% among 360,000; inhibition, % at 12.6 µM;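 active = mean replicate inhibition at least 60% with every replicate also reaching 60%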;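 note: luciferase light reporting Pax8 driven TPO promoter activity; plate controls were median of neutral control wells for no effect and mitoxantrone controls for full effect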
EWS-Fli inh: EWS/Fli-driven NR0B1 reporter inhibitors, primary screen, A673 cells, NR0B1 luciferase, luminescence, MLPCN library; viability-normalised; inhibition, % at 12.6 µM; hit rate 0.67% among 350,000; AID 651661, 2012;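 active = mean inhibition of at least 50% after viability correction, with every replicate also passing that limit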;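 note: firefly luciferase signal divided by Alamar Blue viability fluorescence both relative to DMSO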
PGC1a acetyl inh: inhibitors of PGC1a acetylation signal, primary screen, cell-based, U2OS, AlphaScreen, inhibitor mode | AlphaScreen anti-acetyl-lysine; with virally co-expressed GCN5 acetyltransferase | inhibition, % at 15.6 µM | hit rate 0.17% among 350,000;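 active = every replicate shows inhibition of at least 40%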;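 note: 0% = neutral control wells and 100% = positive control wells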
Active calls of the source: *.

Screening COc1cccc(/C=N/NC(=O)C(C)n2nc(C)c([N+](=O)[O-])c2C)c1O (centres undefined) returned SIRT5 inh -7.0, LGR2 antag -2.4, Ecoli rRNA inh -22.4*, PAX8 inh HTS -1.3 and EWS-Fli inh 5.6.
Screening CCOC(=O)C1(Cc2ccc(OC)cc2)CCN(C(=O)CN2CCCCC2=O)CC1 returned SIRT5 inh 3.8, LGR2 antag -7.6, Ecoli rRNA inh 7.0, PAX8 inh HTS 91.9*, EWS-Fli inh -14.8 and PGC1a acetyl inh -3.9.
Screening Cc1noc(C)c1NC(=O)Nc1cccc2c1O[C@H](CN(C)Cc1ccc(C(F)(F)F)cc1)[C@H](C)CN([C@@H](C)CO)C2=O returned SIRT5 inh 3.5, LGR2 antag 14.9, Ecoli rRNA inh 0.1, PAX8 inh HTS 80.7*, EWS-Fli inh -2.1 and PGC1a acetyl inh -3.9.
Screening O=C(C[C@@H]1C[C@H]2c3cc(NC(=O)NC4CCCCC4)ccc3O[C@H]2[C@@H](CO)O1)NC1CCCC1 returned Ecoli rRNA inh 5.5.
For CC(C)[C@@H]1C(=O)N[C@H](c2ccccc2)CC=CC[C@@H](C)Oc2ccccc2C(=O)N1C (mixture of isomers) the results were Ecoli rRNA inh 0.2.
`O=C(O)CCSc1nc2ccccc2n1-c1ccccc1` gave SIRT5 inh -8.7, LGR2 antag -11.5, Ecoli rRNA inh -23.7*, PAX8 inh HTS 2.7 and EWS-Fli inh 11.2.
For COc1ccccc1C#Cc1ccc2c(c1)[C@H]1[C@H](CCN1C(=O)c1cccc(F)c1)[C@H](CO)N2 the results were SIRT5 inh -29.4, LGR2 antag -0.6, Ecoli rRNA inh -5.6, PAX8 inh HTS 18.1, EWS-Fli inh 22.9 and PGC1a acetyl inh -6.1.
For O=C(C1CC1)N1CC(=O)N2[C@H](C1)[C@@H](c1ccc(-c3ccccc3F)cc1)[C@@H]2CO the results were SIRT5 inh -2.7, LGR2 antag 20.5, Ecoli rRNA inh -0.4, PAX8 inh HTS 11.1, EWS-Fli inh 4.3 and PGC1a acetyl inh -1.7.
Screening Cc1cccn2c(=O)c3cc(C(=O)NCCN4CCOCC4)c(=N)n(Cc4ccc(F)cc4)c3nc12 returned SIRT5 inh -25.2, LGR2 antag -2.9, Ecoli rRNA inh -27.8 and PAX8 inh HTS 74.8*.
Screening CC(C)Cn1c(N)c(C(=O)COC(=O)c2cccc(Cl)c2)c(=O)n(C)c1=O returned SIRT5 inh -1.9, LGR2 antag 8.9, Ecoli rRNA inh -27.9*, PAX8 inh HTS -3.1, EWS-Fli inh -3.8 and PGC1a acetyl inh -17.8.
Screening C[C@@H]1CN([C@H](C)CO)C(=O)c2cc(NS(=O)(=O)c3ccccc3)ccc2O[C@@H](C)CCCCO[C@H]1CN(C)Cc1ccc(Cl)c(Cl)c1 returned SIRT5 inh 4.4, LGR2 antag 22.3, Ecoli rRNA inh -5.8, PAX8 inh HTS 93.8*, EWS-Fli inh 16.5 and PGC1a acetyl inh 7.4.
`CCCNC(=O)N1[C@@H]2CN(C(=O)c3ccccc3)c3ccccc3[C@@H]2[C@@H]1CO` gave LGR2 antag -4.6, Ecoli rRNA inh 1.2, PAX8 inh HTS 6.3, EWS-Fli inh 2.6 and PGC1a acetyl inh -0.5.
Screening CCc1ccc2oc(-c3ccc(OC)cc3)cc(=Nc3c(C)n(C)n(-c4ccccc4)c3=O)c2c1 returned SIRT5 inh -6.3, LGR2 antag 82.8*, Ecoli rRNA inh -12.8, PAX8 inh HTS -2.2, EWS-Fli inh 44.4 and PGC1a acetyl inh 0.7.
Screening CC(C)[C@H]1CCc2cnnn2COC[C@H](c2ccccc2)NC1=O returned Ecoli rRNA inh 5.9.
For C[C@@H]1CN([C@H](C)CO)S(=O)(=O)c2ccc(-c3cccc(F)c3)cc2O[C@@H]1CN(C)S(=O)(=O)c1ccccc1 the results were SIRT5 inh 16.3*, LGR2 antag -2.7, Ecoli rRNA inh 1.5, EWS-Fli inh 12.9 and PGC1a acetyl inh -1.7.
Screening CC(C)C[C@H](NC(=O)c1nc[nH]c1C(=O)N[C@@H](CCCCNC(=O)OC(C)(C)C)C(=O)OC(C)(C)C)C(=O)OC(C)(C)C returned SIRT5 inh 0.9, PAX8 inh HTS 101.6*, EWS-Fli inh 36.9 and PGC1a acetyl inh -2.8.
For C[C@H](O)C#Cc1ccc2c(c1)O[C@@H](CN(C)C(=O)C1CCCCC1)[C@H](C)CN([C@H](C)CO)S2(=O)=O the results were SIRT5 inh 3.5, LGR2 antag -0.9, Ecoli rRNA inh -4.8, EWS-Fli inh 1.5 and PGC1a acetyl inh 0.4.
NS(=O)(=O)c1cccc(NC(=O)CSc2nnc(-c3ccccc3F)n2C2CC2)c1 was read as SIRT5 inh -4.4, LGR2 antag -4.4, Ecoli rRNA inh -29.2*, PAX8 inh HTS 17.9, EWS-Fli inh -3.8 and PGC1a acetyl inh 5.4.
c1ccc(COn2nnc3ccccc32)c(COn2nnc3ccccc32)c1 was read as SIRT5 inh -5.0, LGR2 antag 5.4, Ecoli rRNA inh -42.7*, EWS-Fli inh 3.1 and PGC1a acetyl inh -4.6.
`COc1cccc(-c2csc(N3CCN(C(=O)Nc4ccccc4Cl)CC3)n2)c1` gave SIRT5 inh -4.3, LGR2 antag -19.1, Ecoli rRNA inh -19.2, PAX8 inh HTS 9.0 and EWS-Fli inh -21.5.
`c1ccc(-c2cc(-c3ccccc3)on2)cc1` gave SIRT5 inh -4.5, LGR2 antag -84.4, Ecoli rRNA inh 11.0, PAX8 inh HTS -141.1, EWS-Fli inh -90.5 and PGC1a acetyl inh 4.3.
For COc1ccc(N2CCN(CC(=O)Nc3cccc(S(=O)(=O)N4CCOCC4)c3)CC2)cc1 the results were SIRT5 inh 15.1*, LGR2 antag 3.3, Ecoli rRNA inh -3.5, PAX8 inh HTS 16.7, EWS-Fli inh 9.3 and PGC1a acetyl inh 0.3.
`Cc1noc(C)c1NC(=O)N[C@H]1C=C[C@@H](CC(=O)N2CCN(C)CC2)O[C@@H]1CO` gave SIRT5 inh -1.3, LGR2 antag 14.3, Ecoli rRNA inh 3.8, PAX8 inh HTS -3.3, EWS-Fli inh -7.8 and PGC1a acetyl inh 4.9.
For O=c1c2c([N+](=O)[O-])cc([N+](=O)[O-])cc2nc2ccccn12 the results were SIRT5 inh -4.2, LGR2 antag -8.0, Ecoli rRNA inh 5.7, PAX8 inh HTS 12.3, EWS-Fli inh 19.4 and PGC1a acetyl inh -2.0.
COc1ccc(N(CC(=O)N2CCC(Cc3ccccc3)CC2)S(C)(=O)=O)cc1 was read as SIRT5 inh 3.2, LGR2 antag -9.3, Ecoli rRNA inh -21.1*, PAX8 inh HTS 46.3, EWS-Fli inh 12.5 and PGC1a acetyl inh 1.1.

From PubChem
